# KDM5B inh – Primary screen for KDM5B Histone Demethylases FDH-coupled qHTS. Potency, µM (series often up to 57.7 µM), actives largely listed as inhibitors. 220,000 compounds, 2.6% hits. Lysine-specific demethylase 5B (Homo sapiens), Q9UGL1. KDM5B demethylase, FDH-coupled NADH fluorescence (FDH is formaldehyde dehydrogenase); active means well fitted inhibition curve with a large enough effect; further: 0% is about no effect; nearly all actives have a fitted effect of over 70% in size
#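 Measured: NADH fluorescence change, 30 min, RT. System: KDM5BΔAP 200 nM final, H3K4me3 peptide, α-KG, Fe(II), ascorbate, NAD⁺ plus FDH, pH 7.5 HEPES. Compounds: titrated, 10 min pre-incubation with enzyme.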
# Active calls of the source: *; i = inactive. This excerpt belongs to a sample that is enriched for hits. Potency means the concentration at half of the fitted maximal effect.
SMILES,KDM5B inh
CC1CCC(NC(=O)c2ccc(C(N)=O)cc2)CC1 (stereo not given),i
COc1ccc(-c2nc3c(c(=O)[nH]2)CCN(C(=O)Nc2ccc(C)cc2C)C3)cc1,25.1µM*
O=C(c1ccc(F)cc1)N1CC[C@H](c2nc3ccc(F)cc3[nH]2)C1,i
CC(NC(=O)c1ccc(OC2CCN(S(=O)(=O)N(C)C)CC2)cc1)c1cccs1 (stereo not given),i
Cc1ccccc1CN1CCC2(CC1)Cc1ccccc1CNC2=O,i
Cc1noc(C)c1COc1ccc(CC(=O)Nc2ncc(Cc3ccccc3)s2)cc1,i
Cc1ccc(NC(=O)c2cc(F)ccc2Br)nc1,i
O=C(CCCC(=O)NN=C1CCCC1)NN=C1CCCC1,i
Cc1ccc(NC(=O)CN(c2cc(C(F)(F)F)ccc2Cl)S(C)(=O)=O)cc1C,i
COC[C@@H]1CN(c2ncccn2)C[C@H]1C(=O)N(C)Cc1cn(C)nc1C,14.1µM*
O=C(N[C@H]1CCN2C(=O)c3cc(-c4ccccc4)ccc3NC(=O)[C@H]12)c1cccs1,i
CN(C)[C@@H]1CN(C(=O)CCc2ccccc2)CC[C@]1(O)c1ccccc1,i
COCCNc1ncc(-c2ccc(OC)cc2)c2c1OCC2,35.5µM*
O=C(CCc1nc2ccccc2[nH]c1=O)N1CCN(CCn2cncn2)CC1,17.8µM*
Cc1ccccc1-c1cnc2[nH]cc(CC(=O)NCCN(C)C)c2c1,35.5µM*
COCc1ccc2c(c1)c(OC(C)(C)C(=O)NC1CCOCC1)nn2Cc1ccccc1,28.2µM*
O=C(c1ccccc1C(F)(F)F)N1CCc2nc3cc[nH]n3c(=O)c2C1,31.6µM*
CN(CC1CCOCC1)S(=O)(=O)c1cccc(F)c1,i
Cc1cccc(CN2CCc3nc(C(=O)NCc4ccccc4)oc3CC2)c1,i
CC1(C)CC(=O)C2=C(C1)OC1=C(C(=O)CC(C)(C)C1)C2c1ccccc1C(F)(F)F,i
COc1ccc(-c2c(C)c3cc(OC(=O)C(C)C)ccc3oc2=O)cc1,i
COc1cccc(N2CCN(C(=O)CCNS(=O)(=O)c3ccc4[nH]c(=O)ccc4c3)CC2)c1,i
O=C(O)COCC(=O)N1CCOCC1,i
Cc1cc(Cl)ccc1NC(=O)CCNC(=O)CCC(=O)c1cccs1,i
Cc1cc(C)cc(NC(=O)N2CCc3cc(S(=O)(=O)N4CCC(C)CC4)ccc32)c1,i
SMILES,KDM5B inh
CN(C)C[C@@H]1CN(c2ncccn2)C[C@H]1NC(=O)Cc1ccccc1F,31.6µM*
Cc1ccc2cc(C(=O)N(C)Cc3ccc(C)o3)[nH]c2c1,i
CCN(Cc1ccncc1)C(=O)CC1C(=O)NCCN1CCc1ccccc1 (stereo not given),i
O=C(N[C@@H]1CCOC[C@H]1Oc1cccc(F)c1)c1cnc2c(c1)CCC2,i
CN1CC2(CCN(C(=O)c3cccnc3)CC2)CC1C(=O)N1CCOCC1 (stereo not given),i
CN(C)C[C@@H]1CN(c2ncccn2)C[C@H]1NC(=O)c1ccc2cc[nH]c2c1,25.1µM*
O=C(CCc1cc(Cl)no1)Nc1ccc2oc(-c3ccc(F)cc3)cc(=O)c2c1,i
COc1ccc2[nH]c3c(c2c1)CCNC31CCN(C(=O)c2ccco2)CC1,i
Cc1ccc(CNC(=O)c2cc(-c3ccc(Cl)cc3)on2)cc1,i
O=C(COC(=O)c1cc(C2CC2)nn1-c1ccccc1)Nc1ccccc1,i
CCC1=Nc2cc(C(=O)NCCC(C)C)ccc2Sc2ccc(Br)cc21,i
O=C1NCCOCCN(C(=O)Cc2cccc(F)c2)[C@H]2CCC[C@@H]12,i
CS(=O)(=O)N(Cc1csc(-c2cccs2)n1)C1CCN(C(=O)c2ccccc2Cl)CC1,i
CCCn1ccc2sc(C)c(C(=O)NCc3ccccc3OCC)c2c1=O,i
COc1cccc(CN2Cc3nc(-c4cnn(Cc5ccccc5)c4)ccc3OCC2=O)c1,i
O=C1c2[nH]nc(-c3ccccc3O)c2C(c2cccc(O)c2)N1Cc1ccncc1 (stereo not given),i
Cc1ccc(C2Cn3nnc(C(=O)N4CCC(C(=O)NCc5ccccc5F)CC4)c3CO2)cc1 (stereo not given),i
O=C(NC1CCCC1)c1ccc(Oc2nccnc2Sc2ccccc2)cc1,i
Cc1ccccc1OCCN(C)C(=O)c1cc(C2CC2)nc2ccccc12,i
COCCc1ccc(OS(=O)(=O)c2c(C)c(Cl)cc(C)c2Cl)cc1,i
COc1ccc(CCc2nc3nccc(-c4cccc(OC)c4)n3n2)cc1,17.8µM*
COc1ccc(CCc2nc3nccc(-c4cccnc4)n3n2)cc1OC,i
CCOc1ncccc1C(=O)N1CCc2onc(-c3ccccc3F)c2C1,i
CN(C)CCNC(=O)c1ccc2nc(CCc3ccccc3)oc2c1,i
CC1(CCCCN2CCOCC2)COc2ccc(C(=O)Nc3ccc(Cl)cc3)cc2N1 (stereo not given),25.1µM*
Cc1cccn2c(=O)c(C(=O)NCc3ccccc3Cl)c(O)nc12,i
Cc1cc2cc(-c3c(C)noc3C)nc(N3CCN(c4ccccn4)CC3)c2o1,31.6µM*
